Consider 56 molecules from PubChem BioAssay AID743395 (Broad Institute, 2014).

The whole screen tested about 1,200 compounds, of which about 480 (40%) were called active. The rule behind the calls is not given here. The set was probably picked from earlier hits. The list is a sample of the results. Results with a measured potency or affinity are listed apart.

A short description of this assay: viability loss in human hepatoma cells – cell-based, CellTiter-Glo luminescence, cherry-pick, set 2, cytotoxicity control, dose response (AID 743395). The note with it: HepG2 viability, CellTiter-Glo ATP luminescence, 72 h; series mostly up to 26 µM.
Regarding `COCCCNc1nnc(Cc2ccc(Cl)cc2)c(=O)[nH]1`, the molecule was classed as inactive.
As for `O=C(CN1CCN(S(=O)(=O)c2ccccc2)CC1)Nc1ccccc1Cl`, the molecule was classed as inactive.
`N#CCC(=O)N/N=C/c1cn(Cc2cccc3ccccc23)c2ccccc12`: the molecule was classed as inactive.
With `COc1ccc2oc(C(=O)N3CCN(C(=O)c4ccco4)CC3)c(C)c2c1` the entry was “inactive”; with `COc1ccc(NC(=O)c2ccc(NC(=O)c3nc4nccc(C)n4n3)cc2)cc1`, “inactive”; with `CCCc1nc2ccccc2c(C(=O)OCC(=O)NCc2ccc3c(c2)OCO3)c1CC`, “inactive”.
With `Cc1ccc(S(=O)(=O)N2CCOCC2)cc1NC(=O)COC(=O)c1ccc(Cl)nc1` the entry was “inactive”; with `COc1ccc(CC(=O)Nc2nccs2)cc1S(=O)(=O)N1CCOCC1`, “inactive”.
On to `Cc1ccc(S(=O)(=O)Nc2ccc3c(c2)C(=O)N([C@@H](C)CO)C[C@H](C)[C@H](CN(C)S(=O)(=O)c2ccc(C)cc2)OCCCC[C@@H](C)O3)cc1`, for which the result was inactive.
Turning to `C[C@H](CO)N1C[C@H](C)[C@H](CN(C)C(=O)NC2CCCCC2)Oc2ncc(-c3cc4ccccc4o3)cc2C1=O`, the result was inactive.
Turning to `Cc1ccc(S(=O)(=O)N(C)C[C@@H]2OCCCC[C@@H](C)Oc3ccc(NS(=O)(=O)c4ccc(Cl)cc4)cc3C(=O)N([C@@H](C)CO)C[C@@H]2C)cc1`, the call was inactive.
Regarding `COc1ccc(S(=O)(=O)Nc2ccc3c(c2)C(=O)N([C@@H](C)CO)C[C@@H](C)[C@H](CN(C)Cc2ccc(Oc4ccccc4)cc2)O3)cc1`, the molecule was called inactive.
For the molecule `COc1ccc(S(=O)(=O)Nc2ccc3c(c2)C(=O)N([C@H](C)CO)C[C@@H](C)[C@@H](CN(C)Cc2ccc(C(F)(F)F)cc2)O3)cc1`, the molecule was called inactive.
For `C[C@@H]1CN([C@H](C)CO)C(=O)c2cc(NC(=O)Cc3ccccc3)ccc2O[C@@H]1CN(C)S(C)(=O)=O`, the molecule was classed as inactive.
Take `CCCNC(=O)N1[C@H](CO)[C@@H](c2ccc(C3=CCCC3)cc2)[C@@H]1CN(C)C(C)=O`: the call was inactive.
`N#C[C@@H]1[C@H](c2ccc(-c3cccc(F)c3)cc2)[C@H](CO)N1C(=O)NC1CCCC1`: the outcome was inactive.
As for `CCOc1ccccc1N1CCN(C(=O)c2cc3ccccc3cc2OC)CC1`, the result was inactive.
For the molecule `Cc1nn(C)c(C)c1/C=C/C(=O)O`, the result was inactive.
Consider `COc1cc(/C=C/C(=O)O)cc(S(=O)(=O)Nc2ccc3cn[nH]c3c2)c1OC`, for which the call was inactive.
`COc1ccc(C)cc1NC(=O)CNC(c1ccccc1)c1ccc(C)cc1` (stereo unspecified): the outcome was inactive.
With `O=C(CSC1=NNC(c2ccccn2)S1)Nc1ccccc1` (stereo unspecified) the entry was “inactive”; with `CN(C)S(=O)(=O)c1ccc2c(c1)/C(=C/c1cc3c([nH]1)CCCC3)C(=O)N2`, “inactive”; with `COC(=O)Cn1c(=NC(=O)c2cc(-c3cccs3)nc3ccccc23)sc2cc(S(N)(=O)=O)ccc21`, “inactive”.
Consider `CN(c1ccc(O)cc1)c1nc(-c2cccs2)cs1`, for which the outcome was inactive.
Regarding `C=CCN=c1scc(C)n1/N=C/c1ccc(O)c(O)c1`, the outcome was inactive.
Take `COCOc1cccc(CN2CCC(C)(Oc3cccc(C#N)c3)C2)c1` (stereo unspecified): the molecule was called inactive.
Turning to `O=C(NCc1cccs1)c1cc(-c2ccccc2)nn1CC1CC(c2cccc([N+](=O)[O-])c2)=NO1` (stereo unspecified), the molecule was called inactive.
Turning to `C=CCN1C(=O)/C(=C/C=C2/N(CC)c3ccc(S(=O)(=O)N(C)C)cc3N2CC)SC1=S`, the molecule was called inactive.
Turning to `CCOc1ccc(Cl)cc1C1=CC(=O)C[C@H](c2ccc(OC)cc2)C1`, the outcome was inactive.
`COc1ccc2c(c1)C(=O)CC(c1ccc3c(c1)OCCO3)O2` (stereo unspecified): the result was inactive.
With `COc1ccc(C2CN=NC23CCc2ccccc2C3=O)cc1` (stereo unspecified) the entry was “inactive”.
For `CCOC(=O)c1[nH]c(C)c(/C(O)=C2\C(=O)C(=O)N(CCCN3CCOCC3)C2c2cccs2)c1C` (stereo unspecified), the molecule was called inactive.
In the case of `CC(C)CC1Nc2ncnc(N3CCN(c4ccccn4)CC3)c2N(Cc2ccc(Br)cc2)C1=O` (stereo unspecified), the outcome was inactive.
On to `COc1ccc(-n2nnnc2C(c2ccccc2)N2CCN(C/C=C/c3ccccc3)CC2)cc1` (stereo unspecified), for which the outcome was inactive.
With `O=C(NNC(=O)c1ccncc1)Nc1ccc(Cl)cc1` the entry was “inactive”; with `CCN1C(=O)[C@H]2[C@@H](c3ccc(-c4ccc(Cl)c(Cl)c4)cc3)N[C@@](C)(C(=O)OC)[C@H]2C1=O`, “inactive”; with `NC(=O)CC(NC(=O)Cc1ccc(Br)cc1)c1ccc(NC2CC3CCC2C3)c([N+](=O)[O-])c1` (stereo unspecified), “inactive”.
For the molecule `CN(C)/C=C1\C=C2C(=O)c3ccccc3N2C1=O`, the call was inactive.
`CC(O)CNc1nc(N)[nH]c(=O)c1N=Nc1ccccc1` (stereo unspecified): the molecule was called inactive.
With `CCC(C(=O)OCC(=O)C1(O)CCC2C3CCC4=CC(=O)CCC4(C)C3C(O)CC21C)C(C)C` (stereo unspecified) the entry was “inactive”; with `OC[C@@H]1[C@@H](c2ccccc2)C2(CN(Cc3ccccc3F)C2)N1Cc1ccccc1F`, “inactive”; with `NC(=O)c1cc(Cl)ccc1OCC(=O)NC1CC1`, “inactive”.
With `COc1ccc(C#Cc2ccc3c(c2)[C@@H]2[C@@H](CCN2C(=O)c2cccc(F)c2)[C@@H](CO)N3)cc1` the entry was “inactive”; with `O=C(c1ccccc1F)N1CC[C@@H]2[C@H](CO)Nc3ccc(Br)cc3[C@@H]21`, “inactive”; with `O=C(NCc1nnnn1-c1ccc(Cl)cc1)C(=O)c1c[nH]c2ccccc12`, “inactive”.
On to `COc1ccc(NC(=O)N[C@@H]2CC[C@@H](CCn3cc(-c4ccc(F)cc4)nn3)O[C@@H]2CO)cc1`, for which the result was inactive.
Take `NNC(=O)c1[nH]c2ccc(Cl)cc2c1-c1ccccc1`: the molecule was classed as inactive.
On to `O=C(NC(Cc1ccccc1)C(=O)N1CCN(S(=O)(=O)c2ccccc2F)CC1)c1ccccc1` (stereo unspecified), for which the molecule was classed as inactive.
Turning to `CC1CN(S(=O)(=O)c2cccc(C(=O)Nc3cc(Cl)ccc3N3CCOCC3)c2)CC(C)O1` (stereo unspecified), the outcome was inactive.
For `CC(C)(C)C(=O)OCc1nc(-c2ccc(O)c(O)c2)cs1`, the molecule was called inactive.
With `CO[C@@H](CN(C)S(=O)(=O)c1ccc(C)cc1)[C@H](C)CN([C@H](C)CO)S(=O)(=O)c1cccc(Cl)c1` the entry was “inactive”.
Turning to `COc1ccc(CNC(=O)c2cc3c(c(-c4cccc(-c5ccc(C#N)cc5)c4)n2)[C@@H](CCO)N([S@](=O)C(C)(C)C)C3)cc1`, the molecule was classed as inactive.
With `CC(Sc1nc2ccccc2c(=O)n1C)C(=O)Nc1ccc2c(c1)OCCO2` (stereo unspecified), the result was inactive.
Regarding `COc1cccc(C(=O)c2c[nH]c(C(=O)NCCCN3CCOCC3)c2)c1`, the result was inactive.
As for `c1ccc(CCN(Cc2ccccc2)Cc2nc(C3CC3)no2)cc1`, the molecule was called inactive.
With `O=C(CCN1CCCCC1)N1CCc2c([nH]c3ccccc23)C1c1cccnc1` (stereo unspecified), the molecule was called inactive.
